Test results taken from paper PMC4336329 (PLoS ONE, 2015).
Among all 310,000 compounds or so, about 14,000 (4.5%) showed an effect of 50% or more. Effects have a minus sign here. The sample holds strong results, similar compounds and a random draw of the others, so the mix is not that of the screen.

biological target: human ether-à-go-go-related gene (hERG) potassium channel (human, UniProt Q12809); experiment: primary screen, population patch clamp on CHO cells stably expressing hERG; higher = less effect of the substance
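Note: peak tail current of the secondary pulse compared with the same well before compound.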

human ether-à-go-go-related gene (hERG) potassium channel, sequence (Q12809 whole entry, looked up): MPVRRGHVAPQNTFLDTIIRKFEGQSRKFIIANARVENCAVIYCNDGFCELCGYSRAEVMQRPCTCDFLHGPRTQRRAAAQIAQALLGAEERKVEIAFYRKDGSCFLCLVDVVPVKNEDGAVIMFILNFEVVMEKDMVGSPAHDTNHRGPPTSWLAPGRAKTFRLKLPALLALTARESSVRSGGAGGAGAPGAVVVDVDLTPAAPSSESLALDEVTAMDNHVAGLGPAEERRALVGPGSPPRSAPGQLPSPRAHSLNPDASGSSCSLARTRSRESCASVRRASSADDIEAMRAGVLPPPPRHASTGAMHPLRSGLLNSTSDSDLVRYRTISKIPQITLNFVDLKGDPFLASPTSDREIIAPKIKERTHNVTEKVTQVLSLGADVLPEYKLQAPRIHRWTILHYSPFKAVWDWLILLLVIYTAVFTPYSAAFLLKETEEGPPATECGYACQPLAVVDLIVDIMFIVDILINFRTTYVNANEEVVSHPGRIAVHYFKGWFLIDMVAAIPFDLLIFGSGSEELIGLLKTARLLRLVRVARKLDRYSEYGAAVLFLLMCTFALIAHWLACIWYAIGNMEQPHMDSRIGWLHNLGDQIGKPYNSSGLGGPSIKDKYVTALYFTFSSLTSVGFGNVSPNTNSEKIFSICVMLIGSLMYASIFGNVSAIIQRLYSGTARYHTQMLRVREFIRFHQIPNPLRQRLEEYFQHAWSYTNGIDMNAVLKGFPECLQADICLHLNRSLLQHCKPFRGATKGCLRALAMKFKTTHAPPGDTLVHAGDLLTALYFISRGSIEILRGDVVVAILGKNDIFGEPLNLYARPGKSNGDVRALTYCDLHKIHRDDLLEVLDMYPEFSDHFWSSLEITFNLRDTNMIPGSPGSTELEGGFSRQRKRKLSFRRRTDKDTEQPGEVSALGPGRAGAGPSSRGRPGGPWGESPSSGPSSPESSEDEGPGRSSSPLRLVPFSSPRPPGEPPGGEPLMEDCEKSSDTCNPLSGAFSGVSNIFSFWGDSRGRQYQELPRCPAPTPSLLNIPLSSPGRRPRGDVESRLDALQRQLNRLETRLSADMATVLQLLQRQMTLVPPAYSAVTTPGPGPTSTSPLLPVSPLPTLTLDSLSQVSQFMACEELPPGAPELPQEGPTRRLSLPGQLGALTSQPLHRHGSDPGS

Point of comparison: CC1CCN(c2nc3ccccc3n2CC(=O)c2ccccc2)CC1, “hERG current change (%, negative = inhibition) at 10uM” value 56%. Against it:
- Cl.NC(CO)C12CC3CC(CC(C3)C1)C2 (centres unmarked) — lower, 9.97%
- Cc1ccc(C(C(=O)NCc2ccco2)N(C(=O)CNC(=O)c2cccs2)c2ccc(C)cc2C)cc1 (centres unmarked) — lower, -10.3%
- CN1CCN(c2nc(-c3ccccc3)cc(C(F)(F)F)n2)CC1 — lower, -19.1%
- CCOc1ccc2c(c1)c(N=NC(N)=S)c(O)n2C — lower, 1.21%
- CC(C)Cc1nnc(NC(=O)C2CC(=O)N(Cc3ccccc3)C2)s1 (centres unmarked) — lower, 0.385%
- Cc1ccccc1C(=O)NNC(=O)C1CC(=O)N(Cc2ccccc2)C1 (centres unmarked) — lower, 2.19%
- COc1ccc(C(C#N)c2ccc(Cl)nn2)cc1 (centres unmarked) — lower, -2.07%
- Cc1ccc2[nH]c(=O)c3cc(C(=O)NCC4CCCO4)sc3c2c1 (centres unmarked) — lower, -3.5%
- CS(=O)(=O)Nc1ccc(C(=O)NC2CCCCC2)cc1 — lower, -0.845%
- COc1ccc2cc(C)c(SCC(=O)Nc3cc(C)on3)nc2c1 — lower, 6.5%
- COc1ccc(-c2nc3ccccc3o2)cc1NC(=O)c1ccc(Br)o1 — lower, 4.92%
- CCOC(=O)COn1c(=O)c(-c2ccc(OC)cc2)[n+]([O-])c2ccccc21 — lower, -1.13%
- COCCN(CCOC)C(=O)C1CCN(c2ccc(S(=O)(=O)N3CCOCC3)cc2[N+](=O)[O-])CC1 — lower, -35.5%
- O=C(NCc1ccco1)C1CCN(c2ccc(S(=O)(=O)N3CCOCC3)cc2[N+](=O)[O-])CC1 — lower, -70%
- C=CCNC(=O)C1CCN(c2ccc(S(=O)(=O)N3CCOCC3)cc2[N+](=O)[O-])CC1 — lower, -24%
- CC(C)CNC(=O)C1CCN(c2ccc(S(=O)(=O)N3CCOCC3)cc2[N+](=O)[O-])CC1 — lower, -38.8%
- CCCN(CCC)C(=O)C1CCN(c2ccc(S(=O)(=O)N3CCOCC3)cc2[N+](=O)[O-])CC1 — lower, -22.4%
- CCCCN(C)C(=O)C1CCN(c2ccc(S(=O)(=O)N3CCOCC3)cc2[N+](=O)[O-])CC1 — lower, -53.9%
- CN(/N=C/c1ccco1)C1=NS(=O)(=O)c2ccccc21 — lower, 4.85%
- O=C(CC(SCCO)c1ccc2c(c1)OCO2)c1cccs1 (centres unmarked) — lower, -16.7%
- CCOc1cc(N2CCOCC2)c(OCC)cc1NC(=O)CCS(=O)(=O)c1ccc(Cl)cc1 — lower, -35.5%
- N#CCCN1CCN(S(=O)(=O)c2ccc(S(=O)(=O)NC3CC3)cc2)CC1 — lower, -1.76%
- O=C(Nc1cccc(C(F)(F)F)c1)c1c(O)c2ccccc2[nH]c1=O — lower, 16%
- CN(C)CCN=Cc1c(O)n(CCC2=CCCCC2)c(=O)[nH]c1=O — lower, -24.2%
- CCN(CC)CCCN=Cc1c(O)n(CCc2ccc(F)cc2)c(=O)[nH]c1=O — lower, -56.1%
- O=c1[nH]c(=O)n(CCC2=CCCCC2)c(O)c1C=NCCN1CCNCC1 — lower, -11.7%
- CCN(CC)CCN=Cc1c(O)n(CCC2=CCCCC2)c(=O)[nH]c1=O — lower, -65.6%
- CCN(CC)CCCN=Cc1c(O)n(Cc2ccc(F)cc2)c(=O)[nH]c1=O — lower, -33.7%
- CN(C)CCCN=Cc1c(O)n(CCc2ccc(F)cc2)c(=O)[nH]c1=O — lower, 15.2%
- CN1CCN(c2ccc(S(=O)(=O)N3CCOCC3)cc2NC(=O)CC(C)(C)C)CC1 — lower, 8.55%
- O=C(NCc1ccco1)c1ccc(COCC(F)(F)C(F)F)cc1 — lower, -13.6%
- CC(=O)Nc1ccc(S(=O)(=O)/N=C2\SCCN2S(=O)(=O)c2ccc(NC(C)=O)cc2)cc1 — lower, -5.46%
- C=CCSc1nsc(NC(=O)Nc2ccc(F)cc2)n1 — lower, 22.1%
- COc1cc(-c2nnc(SCC3(c4ccc(Br)cc4)OCCO3)o2)cc(OC)c1OC — lower, -9.92%
- Cc1nc(C(C)NC(=O)c2cc(COc3ccc(F)c(F)c3)on2)cs1 (centres unmarked) — lower, -11.2%
- O=[N+]([O-])c1ccc(OCCn2cnc3ccccc32)cc1 — lower, -68.1%
- O=c1c2ccccc2ncn1CCOCCOc1ccc([N+](=O)[O-])cc1 — lower, -64.3%
- c1ccc(OCCn2cnc3ccccc32)cc1 — lower, -9.08%
- CC(C)(C)c1ccc(OCCOCCn2cnc3ccccc3c2=O)cc1 — lower, -36.8%
- O=c1c2ccc([N+](=O)[O-])cc2ncn1CCOc1ccccc1 — lower, -8.16%
- COc1ccc(OCCn2cnc3ccccc32)cc1 — lower, 0.789%
- Cc1c(C(=O)OC(C)C)sc(NC(=O)c2cccnc2)c1C#N — lower, 18.3%
- CCOc1ccc(CCNC(=O)c2ccc(Cl)c(S(=O)(=O)N3CCOCC3)c2)cc1OCC — lower, -20.4%
- CCN(C(=O)Cn1c(=O)oc2ccccc21)c1cccc(C)c1 — lower, 6.38%
- COc1cc2c(cc1OC)C1=C(C#N)CC/C(=N\S(=O)(=O)c3ccccc3)N1CC2 — lower, -33.1%
- O=C(CSc1nnc(NC(=O)c2cccc(Cl)c2)s1)NCC1CCCO1 (centres unmarked) — lower, 20%
- Cl.O=C(O)c1ccc(CNCc2ccc(F)cc2)cc1 — lower, 16.4%
- CCOC(=O)Cc1csc(NC(=O)c2sc3nc4cc(C)ccc4cc3c2N)n1 — lower, -6.55%
- CCn1c(N2CCN(C(=O)c3ccco3)CC2)nc2ccccc21 — lower, -50.7%
- CC(C)Cn1c(SCC(=O)N2CCN(S(=O)(=O)c3ccccc3)CC2)nc2ccccc21 — lower, 0.539%
- Cc1nnc2c(N3CCN(C(=O)c4ccco4)CC3)nc3ccccc3n12 — lower, -33.1%
- CC(C)n1c(N2CCN(C(=O)c3cccs3)CC2)nc2ccccc21 — lower, -49.2%
- CC(C)Cn1c(N2CCN(C(=O)/C=C/c3ccccc3)CC2)nc2ccccc21 — lower, -69.1%
- CC(C)Cn1c(N2CCN(C(=O)c3cccs3)CC2)nc2ccccc21 — lower, -73.6%
- O=C(c1cccs1)N1CCn2c1nc1ccccc12 — lower, -25.5%
- O=C(Cn1c(N2CCN(c3ccccc3)CC2)nc2ccccc21)c1ccccc1 — lower, -16.1%
- CCn1c(N2CCN(C(=S)NCCc3ccccc3)CC2)nc2ccccc21 — lower, -50%
- CC(C)Cn1c(/C=C/c2ccccc2)nc2ccccc21 — lower, -42.2%
- O=C(Cn1c(N2CCN(C/C=C/c3ccccc3)CC2)nc2ccccc21)c1ccccc1 — lower, -51.2%
- COc1ccc(/C=C2\C(=O)NC(=O)N(CCC3=CCCCC3)C2=O)c(OC)c1 — lower, 24.6%
- COc1ccccc1NC(=O)C1=C(C)Nc2nnnn2C1c1cc(Br)ccc1OC (centres unmarked) — lower, -0.22%
- CCOc1ccccc1C(=O)OCC(=O)NCCNC(=O)COC(=O)c1ccccc1OCC — lower, 5.95%
- O=C(CC1S/C(=N/N=C/c2cccs2)NC1=O)Nc1ccc(Cl)cc1 (centres unmarked) — lower, -3.86%
- Cc1cc(C)cc(N(C(=O)c2snc(C(N)=O)c2N)C(C(=O)NCC2CCCO2)c2cccs2)c1 (centres unmarked) — lower, -18.7%
- Cc1ccc(C(=O)/C=C/Nc2ccccn2)cc1 — lower, -1.05%
- O=C(COc1ccccc1[N+](=O)[O-])N1CCN(S(=O)(=O)c2ccccc2)CC1 — lower, -46.6%
- CCOC(=O)Cn1c(C)nc2c(C(=O)OCC)sc(C)c2c1=O — lower, -5%
- O=C(NCCCN1CCCC1=O)c1cc(NS(=O)(=O)c2ccc(F)cc2)cc(NS(=O)(=O)c2ccc(F)cc2)c1 — lower, -4.88%
- CCn1c(N2CCN(C(=O)/C=C/c3ccccc3)CC2)nc2ccccc21 — lower, -80.8%
- CCCn1c(N2CCN(C(=O)/C=C/C(=O)O)CC2)nc2ccccc21 — lower, 9.76%
- CCn1c(N2CCN(C(=O)C34CC5CC(CC(C5)C3)C4)CC2)nc2ccccc21 — lower, -37.9%
- Cc1cccc(C(=O)NC(=S)NNC(=O)Cc2ccccc2)c1 — lower, 3.66%
- O=C(C1CCCO1)N1CCN(C(=S)NC2CC2)CC1 (centres unmarked) — lower, 23%
- COc1cccc(C2C=C(c3ccc(OC)cc3OC)Nc3nnnn32)c1 (centres unmarked) — lower, 1.76%
- O=C(CCNS(=O)(=O)c1cccc2nonc12)N1CCN(c2cccc(Cl)c2)CC1 — lower, -50.6%
- O=S(=O)(c1cccc2nonc12)N1CCN(c2cccc(Cl)c2)CC1 — lower, -4%
- O=C(CCS(=O)(=O)c1cccc2nonc12)N1CCOCC1 — lower, 14.6%
- Cc1ccc(C)c(N2CCN(C(=O)CCS(=O)(=O)c3cccc4nonc34)CC2)c1 — lower, -25.4%
- Cc1ccc(S(=O)(=O)NCCC(=O)N2CCN(c3cccc(Cl)c3)CC2)cc1C — lower, 4.35%
- O=C(CCS(=O)(=O)c1cccc2nonc12)N1CCN(c2ccc(F)cc2)CC1 — lower, -60.8%
- CSc1ncc(C(=O)Nc2ccccc2C)c(C)n1 — lower, 12.5%
- Cc1ccc(-c2nc3c(=O)n(C)c4ccccc4c3o2)cc1 — lower, 22.3%
- Nc1cc(=O)[nH]c(=O)n1-c1cccc(F)c1 — lower, 18.4%
- COc1ccccc1NC(=O)c1cc2c(=O)n(C)c3ccccc3c2n1C — lower, 1.19%
- O=C(OCCOc1cccc(Cl)c1)c1cc(S(=O)(=O)N2CCOCC2)ccc1F — lower, -14%
